# Values joined by “and” are separate entries in the source; they are usually repeats but may differ in a detail not shown here. Equal entries are not always repeated. Compounds without any hit were thinned out: in the full panel of roughly 83,000, 20% have a hit.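 Each cell line was grown in a 96-well plate and treated with one concentration of compound for 48 hours. Values below 10 were considered active.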 Active and inactive are the calls of the source.
# System: HL-60(TB) leukemia
# Test: NCI-60 one-dose screen, 48 h (100 = growth as untreated, 0 = no growth, -100 = all killed)
# Conditions: 10 µM unless noted
row,SMILES,growth
1,O=C(Nc1ccc(Cl)cc1)c1cc2ccccc2cc1O,-8.5% (active) and -29.4% (active)
2,CC(=O)c1cc(O)c2ccccc2c1O,63.9% (inactive)
3,N#CC1=C(N)Oc2c(sc3c(F)cccc23)C1c1ccc(F)cc1 (stereo not given),5.96% (active)
4,O=Nc1ccc(Nc2ccccc2)cc1,-1.72% (active)
5,C=C(CBr)[C@@H]1CC[C@]2(COC(C)=O)CC[C@]3(C)[C@H](CC[C@@H]4[C@@]5(C)CCCNC(C)(C)[C@@H]5CC[C@]43C)[C@@H]12,-8.09% (active)
6,CCCCCOC(=O)c1ccc(NC(=O)CNCC(C)C)cc1,84.6% (inactive)
7,Cc1ccc2c(ccc3c[n+]4c5ccccc5ccc4n32)c1,2.59% (active)
8,CC(C)NCCCCCNc1cc(O)cc2cccnc12,-43.6% (active)
9,COc1cc(CNC(=O)/C=C/C=C/c2ccc3c(c2)OCO3)ccc1OCc1cn(-c2ccc(Cl)c(Cl)c2)nn1,85.4% (inactive)
10,Cc1ccc(C(O)C2=CC(=O)c3ccccc3C2=O)cc1 (stereo not given),92.1% (inactive)
11,O=C1CCc2c(sc3[nH]c(=S)n(-c4ccc(OC(F)(F)F)cc4)c(=O)c23)C1,39.7% (inactive)
12,O=C(Nc1cccc(-n2cc(-c3ccncc3)c(-c3ccc(O)c(Cl)c3)n2)c1)Nc1cccc(C(F)(F)F)c1,-11.6% (active)
13,O=C1NCc2ccc3c(-c4cccc(Cl)c4)c[nH]c3c21,-4.05% (active)
14,C/C(=N/NC(=O)Cn1c2ccccc2c2ccncc21)c1cccs1,83.5% (inactive)
15,CCCCCCCCn1ccc2cc(NC(=O)Cn3cc(CN4CCCCC4)nn3)ccc21,-18.7% (active)
16,COc1cc(NCCCCC(C)N)c2nccc(C)c2c1 (stereo not given),96.7% (inactive)
17,COc1cc(-c2nc3cc(Cl)c(Cl)cc3[nH]2)ccc1OCC(=O)NN,82% (inactive)
18,Cc1cc(=O)[nH]c(O)c1C#N,109% (inactive) and 137% (inactive)
19,CCCCCCCC/C=C\CCCCCCCCOc1ccccc1CCOP(=O)(O)OCC[N+](C)(C)C,-23% (active)
20,CCc1ccc(Oc2c(-c3ccc(OCc4ccc(Cl)cc4)cc3O)n[nH]c2C(F)(F)F)cc1,-6.99% (active)

row,SMILES,growth
1,O=C1OC(c2ccc(-c3ccccc3)cc2)=C/C1=C/c1cccs1,75% (inactive)
2,CCOc1cc2ncc(C#N)c(Nc3ccc(F)c(Cl)c3)c2cc1NC(=O)CC1CCSS1 (stereo not given),-33.9% (active)
3,COc1ccc(C(=O)C(=O)c2ccccc2)cc1,94.2% (inactive)
4,Nc1c(C(=O)Nc2cccc(Cl)c2)sc2nc3c(cc12)C(=O)CCC3,33.1% (inactive)
5,CC1Cc2c(Cl)ncnc2N(C)c2ccc(F)cc21 (stereo not given),91.6% (inactive)
6,COc1ccc(CN2C(=O)/C(=C\c3cc(OC)c(OC)c(OC)c3)c3ccccc32)cc1,-16.2% (active)
7,CC1(CO)CCCC12OCCO2 (stereo not given),105% (inactive)
8,CCOc1ccc(Nc2c3ccccc3nc3ccccc23)cc1,90.2% (inactive) and 8.63% (active) and 8.99% (active)
9,COc1ccccc1S(=O)Nc1ccccc1 (stereo not given),91.5% (inactive)
10,Nc1nc(=S)c2[nH]cnc2[nH]1,13.9% (inactive) and -13.4% (active)
11,COc1cc(-c2nn(-c3cccc(NC(=O)NCCNC(=O)c4ccccc4)c3)cc2-c2ccncc2)ccc1Cl,-8.76% (active)
12,COc1ccc(-c2nc3sc(C)nn3c2-c2nc3cc(C)c(C)cc3[nH]2)cc1,112% (inactive)
13,O=C(CCc1nnc2sc(COc3ccccc3)nn12)c1nc2ncccc2[nH]1,117% (inactive)
14,Cc1nc(Nc2ccccn2)sc1C(=O)/C=C/c1ccc(Cl)cc1,-38.8% (active)
15,CC(O)Cn1cnc2c1c(=O)n(C)c(=O)n2C (stereo not given),97.1% (inactive)
16,CCOc1ccccc1NC(=O)CCl,104% (inactive)
17,CC(=O)N1N=C(c2ccc(Nc3nc(Nc4ccc(Cl)cc4)nc(Nc4ccc(Cl)cc4)n3)cc2)CC1c1ccco1 (stereo not given),93.6% (inactive)
18,COc1cc(NC(=O)COc2ccccc2)c(C(N)=O)cc1OC,-11.7% (active)
19,O=C(C(=O)N1CCOCC1)c1cn(CCCn2cc(C(=O)C(=O)N3CCOCC3)c3ccccc32)c2ccccc12,91.9% (inactive)
20,CCCCC(N)(C(=O)O)C1CCCC1 (stereo not given),132% (inactive)

# Reference: PubChem BioAssay (NCI)
